Shown is part of a subset that was picked to be rich in hits.
RMI FANCM FP: inhibitors of human RMI core complex binding to FANCM MM2; Fluorescence polarization, RMI core complex with F-MM2 peptide; active compounds read low; 0.58% of 70,000 active; AID 1159607; FP signal (polarization) at 33 µM; in the data active means FP signal below about 40
* = called active by the depositor; ! = repeats disagree.

SMILES	RMI FANCM FP
COC(=O)c1c(NC(=O)CN2CCCCCC2)sc2c1CCCC2	73
COC(=O)Cn1c(=NC(=O)c2ccc(OC)cc2)sc2cc(NC(C)=O)ccc21	74
Cc1c(CCC(=O)O)c(C)n2c(nc3ccccc32)c1C#N	61
O=S(=O)(NCC1CCN(Cc2ccco2)CC1)c1ccccc1Cl	74
S=c1[nH]cc2ccccn12	18*
COc1ccccc1N1CCN(CCNC(=O)c2ccccc2C(F)(F)F)CC1	62
O=C(NC(=O)N1CCN(c2ccc(F)cc2)CC1)c1ccccc1	61
COC(=O)c1ccc2c(c1)C(=O)/C(=C/c1ccc(O)c(OC)c1)O2	72
CCOC(=O)c1ccc(N=Cc2cc(Cl)cc(Cl)c2O)cc1	24*
CCC(=O)c1ccc(OCC(O)CNC2CCCCCC2)cc1 (stereo not drawn)	63
O=C(Nc1ccc(Cl)cc1C(F)(F)F)c1cc(S(=O)(=O)N2CCc3ccccc32)ccc1F	77
COc1cc(-c2ccc(=O)n(CC(=O)Nc3ccc(F)cc3F)n2)cc(OC)c1OC	56
O=C(COc1ccc(S(=O)(=O)Nc2ccccc2)cc1Cl)c1ccccc1	57
Cc1cc(-c2ccccn2)c(-c2cc(Cl)cc(Cl)c2)[nH]1	32*
CC(=O)N1CCN(c2ccccc2)CC1	50
O=C(/C=C\c1ccco1)/C=C/c1ccc(-c2ccc(Cl)c(Cl)c2)o1	-11*
Cc1nnc(C2CCCN(S(=O)(=O)c3ccc(F)cc3)C2)s1 (stereo not drawn)	62
COc1ccccc1CNC(=O)CCCSc1ccc(NC(=O)c2cccs2)nn1	62
CCOc1ccccc1CN1C(=O)C(NC(C)=O)c2cc(C)cc(C)c21 (stereo not drawn)	63
CCCN1CCCc2cc(CCNC(=O)Cc3cccc(C)c3)ccc21	55
CCOC(=O)c1ccc(-c2ccc(/C=C3\SC(=O)NC3=S)o2)cc1	-42
Nc1ccc(Cl)cc1-c1nc2ccccc2[nH]1	54
Cc1cc(C(=O)Nc2nnc(Cc3ccc(Cl)s3)o2)no1	71
CC(=O)N1CCc2ccc(NC(=O)COc3ccc(Cl)cc3Cl)cc21	73
COc1ccc(C23CC4CC(CC(O)(C4)C2)C3)cc1	65
SMILES	RMI FANCM FP
Cc1cc(=O)oc2c1C(=O)CC(C)(C)C2	65
COc1ccc(SCC(=O)Nc2ccc3c(c2)C(=O)N(C)C3=O)cc1	66
COCCN1CCCc2ccc(NS(=O)(=O)c3cc(C)c(C)cc3OC)cc21	60
O=C(COc1ccc(F)cc1)NCCn1ncc2c(=O)n(Cc3ccc(Cl)cc3)cnc21	65
COc1ccc(S(=O)(=O)Nc2cc(-c3c(O)ccc4ccccc34)c(O)c3ccccc23)cc1	58
Cc1nc2ccccc2c(=O)n1-c1cccc(NS(=O)(=O)c2cccc([N+](=O)[O-])c2)c1	54
Oc1c(Br)cc(Br)cc1C=Nc1ccccc1F	-4*
COC(=O)C1=C(C)NC(C)=C(C(=O)OC(C)C)C1c1cccc2nonc12 (stereo not drawn)	58
COc1cccc(CSc2nc(CC(=O)Nc3ccc(C)c(C)c3)cc(=O)[nH]2)c1	64
O=C(Nc1nnc(C2=COCCO2)o1)c1ccc(S(=O)(=O)N2CCCc3ccccc32)cc1	62
O=C(NCC(=O)N1CCOC(c2ccccc2)C1)c1ccccc1C(F)(F)F (stereo not drawn)	75
CCC(=O)Oc1cccc(N2C(=O)C3CCCCC3C2=O)c1 (stereo not drawn)	53
N#Cc1c(N)nc(SCC(=O)c2ccc(O)c(O)c2)c(C#N)c1-c1ccc(OCc2ccccc2)cc1	14*
NS(=O)(=O)c1ccc(NC(=O)/C=C/c2cccc([N+](=O)[O-])c2)cc1	63
Cc1ccc(CC/C=N\NC(N)=S)o1	60
Cc1cc(=O)oc2cc(O)c(O)cc12	10*
COc1ccc(-c2c3c(nc4sc(C(=O)Nc5ccc(Cl)cc5)c(N)c24)CC(C)(C)CC3=O)cc1	90
O=[N+]([O-])c1cnc(Sc2nnc(-c3ccc(Cl)cc3)o2)s1	55
N#C/C(=C\c1cn[nH]c1-c1ccccc1)c1nc2ccccc2s1	68
Cc1cc(-c2nnc(N)o2)nn1C	70
Cn1cccc1Cc1nnc(SCC(=O)NCc2ccco2)n1Cc1ccccc1	63
CCCN1CCCc2cc(CCNS(=O)(=O)c3cccc(F)c3)ccc21	17*
COc1ccc(S(=O)(=O)Oc2ccccc2Cl)c2ccccc12	61
CC(C)CNC(=O)Nc1c[nH]c2ccccc12	60
C[C@]12CC=CCC1CCC1C2CC[C@](C)(C(=O)O)C1/C=C1/Nc2ccccc2C1=O (stereo partly drawn)	35*!
SMILES	RMI FANCM FP
C/C(=N/OC(=O)c1ccc(C(F)(F)F)cc1)c1cc[nH]c1	58
CN(C)c1ccc(/C=C/c2ccccc2)cc1	54
CCOC(=O)c1c(N)sc(C)c1-c1ccccc1	52
Cc1ccc(C)c(S(=O)(=O)Nc2ccccc2F)c1	73
CCOc1ccccc1CN1C(=O)C2(SC(NC(C)=O)=NN2C(C)=O)c2cccc(Cl)c21 (stereo not drawn)	22*
O=c1ccc2cc(N=Cc3cc(Cl)cc(Cl)c3O)ccc2o1	30*
Cc1cc(-c2nnc(NC(=O)CCc3ccccc3)o2)n(C)n1	70
COc1cc(/C=C\C(=O)NCc2ccc3[nH]c4c(c3c2)CCCC4)cc(OC)c1OC	54
Cc1cc(C)c(S(=O)(=O)Nc2cc(Cl)c(O)c3ccccc23)cc1C	25*
CC(C)CCN1C(=O)C(C)(C)COc2ccc(NS(=O)(=O)c3ccccc3F)cc21	59
COc1cccc(CSc2nc(CC(=O)Nc3nnc(C)s3)cc(=O)[nH]2)c1	34*
CCCn1c(=NC(=O)c2ccc(C#N)cc2)sc2c(C)cc(C)cc21	65
Cc1ccc(N(C(=O)c2ccc(Br)o2)C(=O)N2CCCCC2)cc1	55
CCCN1CCCc2cc(CCNC(=O)C(=O)NCC(C)C)ccc21	65
O=C1c2c(O)cccc2Cc2cccc(O)c21	-5*
Fc1cc2[nH]cnc2cc1Cl	62
O=[N+]([O-])c1cccc(/C=N\Nc2nc(-c3ccc(Cl)c(Cl)c3)cs2)c1	58
N#C/C(=C/c1ccc(F)cc1)c1nc(-c2cc3cc(Br)ccc3oc2=O)cs1	64
Cc1noc(C)c1C(=O)N1CCN(C(=O)c2ccco2)CC1	52
Cc1ccc(OCCCC(=O)NCC(C)C)c(C)c1	66
CCC(C)Nc1ncnc2sccc12 (stereo not drawn)	64
CN1C(=O)C(C)(C)COc2ccc(NS(=O)(=O)c3ccccc3)cc21	65
COc1ccc(NS(=O)(=O)c2ccc(NC(C)=O)cc2)cc1	55
O=c1cc(O)c2cc(Cl)ccc2o1	57
O=c1oc2c(Cl)cc(Cl)cc2cc1-c1nc2ccccc2[nH]1	40*
O=C(NCCNS(=O)(=O)c1cccs1)c1ccc(NC(=O)C2CCCC2)cc1	62
CC(CNC1CCCCC1)OC(=O)c1ccccc1 (stereo not drawn)	19*
C=CCN1C(=O)/C(=C\c2cc(C)n(-c3ccc(F)cc3)c2C)C(C(=O)OC)=C1C	31*
CCOC(=O)N1CCc2c(sc(NC(=O)c3ccccc3Cl)c2C(N)=O)C1	68
O=C(OCC1C(COC(=O)c2ccc(Cl)cc2Cl)C1(Cl)Cl)c1ccc(Cl)cc1Cl (stereo not drawn)	66

Screens from PubChem.
